An excerpt weighted towards active compounds, which were near 3.2% of everything screened.
MsrA inhibitor = bovine MsrA enzyme inhibitors, primary screen, biochemical, absorbance, HTS; 360,000 compounds, 0.75% hits; inhibition, % at 15.5 µM; Methionine sulfoxide reductase A (Bos taurus); purified bovine MsrA, absorbance read-out; in the data active = inhibition above about 4.5%;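 also: 0% = vehicle wells with enzyme and 100% = reference inhibitor wells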
NadD block = inhibitors of S. aureus NadD, primary screen, biochemical, colorimetric, uHTS | Nicotinate-nucleotide adenylyltransferase NadD (Staphylococcus aureus N315) | AID 602399, 2012 | purified NadD enzyme, colorimetric absorbance read-out | inhibition, % at 20 µM | 360,000 compounds, 0.78% hits; in the data active = inhibition above about 26%
DAGLB inhibitor = DAGLB lipase inhibitors, primary screen, biochemical, fluorescence, HTS. Diacylglycerol lipase-beta (Homo sapiens), Q8NCG7. HEK293T DAGLB membrane lysate, EnzChek fluorogenic substrate. inhibition, % at 5.17 µM. 340,000 compounds, 0.059% hits. AID 504411, 2011; in the data active = inhibition above about 34%;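 also: 0% = enzyme with vehicle and 100% = wells lacking enzyme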
MsrA act = bovine MsrA enzyme activators, primary screen, biochemical, absorbance, HTS; purified bovine MsrA, absorbance read-out; activation, % at 10.6 µM; 360,000 compounds, 0.3% hits; in the data active = activation above about 7.5%;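 also: 0% = vehicle and 100% = reference activator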
Pemphigus Ab inh = inhibitors of pemphigus antibody binding to DSG3, primary screen, biochemical, bead-based, flow cytometry, scFv-GFP. 310,000 compounds, 0.48% hits. binding (percent of control), % at 10 µM. Desmoglein-3 (Homo sapiens), P32926. DSG3-coupled beads, scFv-anti-DSG3-GFP binding; stronger effect = lower value. AID 588358, 2011;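 active = binding more than 3 SD below its plate's average and above zero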
Target sequence (P32926 whole entry, looked up): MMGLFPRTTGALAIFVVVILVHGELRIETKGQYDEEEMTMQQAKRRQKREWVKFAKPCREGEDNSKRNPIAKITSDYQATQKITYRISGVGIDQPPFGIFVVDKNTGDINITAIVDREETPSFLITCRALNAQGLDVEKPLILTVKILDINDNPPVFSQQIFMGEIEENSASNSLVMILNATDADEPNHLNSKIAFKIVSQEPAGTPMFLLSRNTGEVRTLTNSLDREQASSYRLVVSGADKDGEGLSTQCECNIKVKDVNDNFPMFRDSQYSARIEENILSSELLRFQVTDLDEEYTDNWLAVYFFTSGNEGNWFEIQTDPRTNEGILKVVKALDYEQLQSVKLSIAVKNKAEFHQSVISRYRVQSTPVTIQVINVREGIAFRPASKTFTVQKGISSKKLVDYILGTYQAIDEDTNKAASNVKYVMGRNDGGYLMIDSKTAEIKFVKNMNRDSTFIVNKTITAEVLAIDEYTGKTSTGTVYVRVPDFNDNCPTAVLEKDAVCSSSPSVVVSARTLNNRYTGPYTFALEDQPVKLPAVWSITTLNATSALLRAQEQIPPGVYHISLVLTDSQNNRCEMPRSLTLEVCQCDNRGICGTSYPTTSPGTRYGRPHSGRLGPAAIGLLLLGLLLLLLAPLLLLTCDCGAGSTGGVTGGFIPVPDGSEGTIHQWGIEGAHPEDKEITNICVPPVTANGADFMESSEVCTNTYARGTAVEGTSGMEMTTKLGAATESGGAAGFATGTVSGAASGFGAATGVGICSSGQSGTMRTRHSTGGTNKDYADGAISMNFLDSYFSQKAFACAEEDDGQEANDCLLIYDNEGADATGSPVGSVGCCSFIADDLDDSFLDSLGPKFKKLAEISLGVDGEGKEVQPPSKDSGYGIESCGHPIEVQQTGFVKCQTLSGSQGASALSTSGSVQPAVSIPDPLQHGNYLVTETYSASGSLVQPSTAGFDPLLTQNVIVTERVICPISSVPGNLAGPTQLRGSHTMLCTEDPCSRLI
rCAG binder = binders of r(CAG) RNA repeats, primary screen, biochemical, fluorescence; r(CAG) RNA repeat, TO-PRO-1 dye displacement fluorescence; inhibition, % at 3 µM; 370,000 compounds, 1.3% hits; AID 651821, 2012;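 active = inhibition above the plate cutoff, the mean of all test compounds on that plate plus 3 SD, cut at about 35% in these data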;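 also: 0% = DMSO alone and 100% = 100 µM mitoxantrone as full dye displacement; higher means more dye released from RNA so lower well fluorescence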
NadD inh conf = inhibitors of S. aureus NadD, confirmation, biochemical, colorimetric, single concentration. shares compounds with NadD block. purified S. aureus NadD, colorimetric enzyme assay. inhibition, % at 20 µM. 2,000 compounds, 13% hits; in the data active = inhibition mostly above about 42%, no sharp cut-off; inactive = mostly below about 42%
* marks the source's active call; other numbers are inactive results; · = no result given.

SMILES	MsrA inhibitor	NadD block	DAGLB inhibitor	MsrA act	Pemphigus Ab inh	rCAG binder	NadD inh conf
COc1ccc(/C=N/Nc2nc(-c3cccc(S(=O)(=O)N4CCCC4)c3)cs2)c(OC)c1	1.9	36.6*	1.4	-0.4	99.2	20.0	20.9
Cc1ccccc1/C=N/n1c(-c2cc(-c3ccccc3)n[nH]2)n[nH]c1=S	0.9	52.9*	7.3	1.3	101.8	30.8	22.2
O=C(NCc1nc2ccccc2[nH]1)C1=C[C@@H](c2ccc(Br)cc2)C[C@@H](OCc2ccc(CO)cc2)O1	-0.2	25.9	-1.0	-8.8	99.1	4.3	·
CCCCNC(=O)c1onc(CSc2cc(C)cc(C)c2)c1C(=O)NCCCC	1.1	4.8	-29.8	-3.4	102.2	-0.5	·
CCOC(=O)c1cc(-c2ccc(N3C(c4ccsc4)=Cc4ccccc4C3CC(C)=O)cc2)cc([N+](=O)[O-])c1 (stereo not drawn)	1.3	31.6*	·	-12.3	·	7.1	-0.1
CC(C)C[C@@H](CNCC(=O)[C@H](CC(=O)O)NC(=O)c1[nH]cnc1C(=O)N[C@H](CN)CC(C)C)NC(=O)c1nc[nH]c1C(=O)N[C@@H](Cc1ccccc1)C(=O)O	-0.3	34.6*	-0.3	-3.1	95.2	14.9	52.2*
C/C(=N\NC(=S)NC(C)C)c1ccccc1OC(F)F	-1.1	-1.9	-2.7	-3.2	96.8	-4.3	·
Cc1ccc(C(=O)N2c3ccccc3N=C(c3ccccc3)C2C(=O)NC(C)C)cc1 (stereo not drawn)	2.0	·	·	·	·	5.6	·
CN(CC(=O)Nc1ccc(F)cc1)C(=O)c1cc(-c2ccco2)nc2ccccc12	0.6	40.6*	5.3	-3.1	86.5	30.5	26.4
C[C@H](CO)N1C[C@H](C)[C@@H](CN(C)Cc2ccncc2)OCCCC[C@H](C)Oc2ccc(NC(=O)CCCN(C)C)cc2C1=O	1.3	54.4*	·	-4.3	·	5.5	26.9
O=C1NC[C@H](Cc2ccc(O)cc2)N(C[C@@H]2CCCN2C[C@H](Cc2ccccc2)N2C[C@H](Cc3ccc(O)cc3)N(CC3CCCCCC3)C(=O)C2=O)C1=O	-0.6	38.6*	·	-3.5	·	8.1	45.9
C[C@H](O)[C@@H]1CN2CCc3ccc(-c4ccc5c(c4)OCO5)cc3[C@@H]2C[C@@H]1N(C)C(=O)Nc1ccccc1	·	·	·	·	·	3.2	·
CCCCNC(=O)C[C@@H]1C(=O)N(Cc2ccc(OC)cc2)/C2=C/CCCCC[C@@]21C(=O)OCC	·	·	·	·	·	0.8	·
Cc1ccc(-c2c(C(=O)c3ccccc3)[nH]c(N)c2C(=O)NCCc2c[nH]c3ccccc23)cc1	-0.4	·	·	·	·	6.7	·
O=C(C[n+]1cc(-c2ccccc2)n2c1CCC2)N1c2ccccc2Sc2ccccc21	-0.3	13.3	-0.5	1.0	105.6	8.7	·
Cc1ccccc1CN1CCCCC(NC(=O)Cc2cccs2)C1=O (stereo not drawn)	·	·	·	·	·	3.7	·
CCOc1ccc(CCN2C(=S)N([C@@H](Cc3ccc(O)cc3)CN3CCC[C@@H]3CN3C(=S)NC[C@@H]3Cc3ccc(O)cc3)C[C@@H]2Cc2ccc(O)cc2)cc1	-0.7	36.0*	·	-3.0	·	12.1	22.8
CC(c1ccccc1)N1C(=O)c2ccc(C(=O)NCc3cccnc3)cc2C1=O (stereo not drawn)	-1.5	0.5	3.6	-2.5	107.8	-6.8	·
COc1ccc(CN2C/C(=C/c3ccc(C)cc3)N3C(=O)C[C@@H](c4ccccc4)N=C23)c(OC)c1	·	·	·	·	·	7.8	·
Cc1c(C(=O)N2CC3(CC(c4cccc(NC(=O)CC(c5ccccc5)c5ccccc5)c4)=NO3)C[C@@H]2C(N)=O)cc([N+](=O)[O-])cc1[N+](=O)[O-] (stereo partly drawn)	0.3	29.7*	4.2	-2.5	91.8	26.8	48.2*
NC(CSC1(c2ccc(Cl)cc2)c2ccccc2-c2ccccc21)C(=O)O (stereo not drawn)	0.3	41.0*	-7.5	0.1	106.7	19.3	57.2*
CC(Cl)C(=O)N1CCC(C(=O)NCC2COc3ccccc3O2)CC1 (stereo not drawn)	·	·	·	·	·	3.2	·

From PubChem
